Bioassay records as filed in PubChem BioAssay.
RPL19A TOR yeast: alters RPL19A-GFP fluorescence in TOR pathway yeast screen | S. cerevisiae RPL19A-GFP strain, flow cytometry, 3 h; active compounds read low | percent response vs DMSO, % at 10 µM | actives 0.3% (n = 330,000) | AID 2025;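 active = percent response vs DMSO below 50%; inconclusive = fewer than 70 events counted for the yeast strain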;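 also: median channel GFP fluorescence of the barcoded RPL19A-GFP strain; ratio of sample median GFP to plate DMSO average so 100% = DMSO; lower means less RPL19A-GFP as with rapamycin TOR inhibition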
VLA-4 inh: inhibition in a human VLA-4 binding assay | P13612 | VLA-4 expressing cells, ligand binding flow cytometry | inhibition, % (about 7 µM as worked out from the volumes in the protocol) | actives 0.2% (n = 330,000); in the data active = inhibition above about 50%
MEP2-GFP yeast: yeast TOR pathway MEP2-GFP modulation; S. cerevisiae MEP2-GFP strain, flow cytometry GFP, 3 h; 100% = DMSO control level; GFP response vs DMSO, % at 10 µM; actives 0.51% (n = 330,000); AID 2016;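 active = GFP response versus DMSO above a set limit, roughly screen mean plus 3 SD, cut at about 180% in these data; inconclusive = fewer than 70 cells counted for a yeast strain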;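 also: median GFP fluorescence of the barcode-gated MEP2-GFP cells per well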
LAP4 TOR yeast: alters LAP4-GFP fluorescence in TOR pathway yeast screen | AID 2023 | S. cerevisiae LAP4-GFP multiplex, flow cytometry GFP, 3 h; median GFP as percent of DMSO wells | actives 0.34% (n = 320,000) | GFP response vs DMSO, % at 10 µM;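 active = GFP response vs DMSO above a set limit, about the screen mean plus 3 SD, cut at about 150% in these data; inconclusive = under 70 cell events counted for the yeast strain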
AGP1 TOR yeast: alters AGP1-GFP fluorescence in TOR pathway yeast screen; S. cerevisiae AGP1-GFP multiplex flow cytometry, 3 h; GFP as percent of DMSO wells; GFP response vs DMSO, % at 10 µM; actives 0.02% (n = 320,000); AID 2066;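 active = GFP response relative to DMSO above a set limit, near screen average plus 3 SD, cut at about 150% in these data; inconclusive = fewer than 70 cells counted for the yeast strain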;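 also: median GFP channel fluorescence of the gated AGP1 strain per well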
CIT2-GFP yeast: yeast TOR pathway CIT2-GFP modulation; S. cerevisiae CIT2-GFP strain, flow cytometry, 3 h; 100 means same as DMSO wells; GFP response vs DMSO, % at 10 µM; actives 0.065% (n = 320,000);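 active = GFP response relative to DMSO above a set limit, near the screen mean plus 3 SD, cut at about 150% in these data; inconclusive = Fewer than 70 cells measured for a yeast strain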;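 also: ratio of well median GFP fluorescence to mean of DMSO wells on the plate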
An asterisk follows results filed as active; [ ] = remark or other dose. An excerpt weighted towards active compounds, which were near 1.1% of everything screened.

Screening CC1(C)CC(=O)c2sc(N3CCCCC3)nc2C1 returned RPL19A TOR yeast 71, VLA-4 inh 0, MEP2-GFP yeast 218*[may fluoresce violet], LAP4 TOR yeast 101, AGP1 TOR yeast 53 and CIT2-GFP yeast inconclusive.
For c1cncc(Nc2nc(-c3cccnc3)cs2)c1 the results were RPL19A TOR yeast 94, VLA-4 inh -10, MEP2-GFP yeast 97, LAP4 TOR yeast 94, AGP1 TOR yeast 101 and CIT2-GFP yeast 107.
For Cc1ccc(NC(=O)CSc2ncc3ccccn23)cc1C the results were RPL19A TOR yeast 91, VLA-4 inh -5, MEP2-GFP yeast 94, LAP4 TOR yeast 102, AGP1 TOR yeast 97 and CIT2-GFP yeast 91.
For Nc1cc(=O)[nH]c(SCC(=O)N2CCC(Cc3ccccc3)CC2)n1 the results were RPL19A TOR yeast 107, VLA-4 inh 1, MEP2-GFP yeast 106, LAP4 TOR yeast 105, AGP1 TOR yeast 109 and CIT2-GFP yeast 101.
For COc1ccc(OC)c(NC(=O)CSc2nnc(-c3ccco3)n2-c2ccc(C(=O)O)cc2)c1 the results were RPL19A TOR yeast 37*[may fluoresce violet], VLA-4 inh 6, MEP2-GFP yeast 279*[may fluoresce violet], LAP4 TOR yeast 95, AGP1 TOR yeast inconclusive and CIT2-GFP yeast inconclusive.
COc1cccc(-c2ncc3ccccc3c2COC(=O)c2ccc(F)cc2)c1 was read as RPL19A TOR yeast 90, VLA-4 inh -3, MEP2-GFP yeast 85, LAP4 TOR yeast 132, AGP1 TOR yeast 95 and CIT2-GFP yeast 77.
For COc1ccc2ccccc2c1/C=N/Nc1cccc(C(=O)O)c1 the results were RPL19A TOR yeast 102, VLA-4 inh -15, MEP2-GFP yeast 114, LAP4 TOR yeast 166*, AGP1 TOR yeast 91 and CIT2-GFP yeast 92.
`CN1CCC(N(C)S(=O)(=O)c2ccc(NC(=O)COc3ccc(Cl)cc3)cc2)CC1` gave RPL19A TOR yeast 92, VLA-4 inh -4, MEP2-GFP yeast 86, LAP4 TOR yeast 90, AGP1 TOR yeast 92 and CIT2-GFP yeast 92.
`Cc1cnc(C(=O)Nc2cccc(-c3nnc4n3CCCCC4)c2)cn1` gave RPL19A TOR yeast 101, VLA-4 inh -4, MEP2-GFP yeast 103, LAP4 TOR yeast 98, AGP1 TOR yeast 98 and CIT2-GFP yeast 96.
COc1ccc(CNS(=O)(=O)c2cc3c4c(c2)C(C)C(=O)N4CCC3)cc1 (configuration not stated) was read as RPL19A TOR yeast 103, VLA-4 inh -5, MEP2-GFP yeast 106, LAP4 TOR yeast 99, AGP1 TOR yeast 103 and CIT2-GFP yeast 107.
Screening COc1ccc(CCN(C)Cc2ccc(C(=O)Nc3ccccc3)cc2)cc1OC returned RPL19A TOR yeast 101, VLA-4 inh 14, MEP2-GFP yeast 92, LAP4 TOR yeast 93, AGP1 TOR yeast 99 and CIT2-GFP yeast 96.
Screening COc1ccc(C2C=C(c3ccccc3)Nc3nc(CCCO)nn32)cc1 (configuration not stated) returned RPL19A TOR yeast 44*[may fluoresce violet], VLA-4 inh 2, MEP2-GFP yeast 576*[may fluoresce violet], LAP4 TOR yeast 92, AGP1 TOR yeast inconclusive and CIT2-GFP yeast inconclusive.
`O=C(C[n+]1cccc(/C=N/O)c1)N1CCCc2ccccc21` gave RPL19A TOR yeast 111, VLA-4 inh -4, MEP2-GFP yeast 105, LAP4 TOR yeast 95, AGP1 TOR yeast 110 and CIT2-GFP yeast 107.
Screening Cc1ccc(N2C3=C(C(=O)CC(C)(C)C3)C(c3cn(C)nc3C)C3=C2CC(C)(C)CC3=O)cc1 returned RPL19A TOR yeast 104, VLA-4 inh -99, MEP2-GFP yeast 180*, LAP4 TOR yeast 149, AGP1 TOR yeast 113 and CIT2-GFP yeast 153*.
Screening O=C(NNC(=S)NC(=O)c1ccc(F)cc1)c1ccncc1 returned RPL19A TOR yeast 98, VLA-4 inh 7, MEP2-GFP yeast 103, LAP4 TOR yeast 99, AGP1 TOR yeast 102 and CIT2-GFP yeast 103.
`Cc1ccc(C(=O)OCC(=O)Nc2ccccc2Sc2ccccc2)cc1C` gave RPL19A TOR yeast 102, VLA-4 inh 2, MEP2-GFP yeast 176*, LAP4 TOR yeast 121, AGP1 TOR yeast 102 and CIT2-GFP yeast 104.
CCOc1ccc(N2CC(C(=O)Nc3ccccc3N3CCOCC3)CC2=O)cc1 (configuration not stated) was read as RPL19A TOR yeast 38*[may fluoresce violet], VLA-4 inh 15, MEP2-GFP yeast 260*[may fluoresce violet], LAP4 TOR yeast 88, AGP1 TOR yeast 24 and CIT2-GFP yeast inconclusive.
Screening CC(C)(C)c1ccc(C(=O)N2CCN(C(=O)C3CCCCC3)CC2)cc1 returned RPL19A TOR yeast 93, VLA-4 inh -5, MEP2-GFP yeast 106, LAP4 TOR yeast 101, AGP1 TOR yeast 113 and CIT2-GFP yeast 152*[may fluoresce green].
O=C(Nc1ncn[nH]1)c1ccccc1Br was read as RPL19A TOR yeast 48*[may fluoresce violet], VLA-4 inh 19, MEP2-GFP yeast 185*[may fluoresce violet], LAP4 TOR yeast 88, AGP1 TOR yeast inconclusive and CIT2-GFP yeast inconclusive.
`O=c1oc(-c2ccccc2)nc2sc3c(c12)CCCC3` gave RPL19A TOR yeast 18*[may fluoresce violet], VLA-4 inh 3, MEP2-GFP yeast inconclusive, LAP4 TOR yeast inconclusive, AGP1 TOR yeast inconclusive and CIT2-GFP yeast inconclusive.
For Cc1cccn2c(=O)c3cc(C(=O)NCc4ccco4)c(=N)n(CCOCCO)c3nc12 the results were RPL19A TOR yeast 35*[may fluoresce violet], VLA-4 inh 16, MEP2-GFP yeast 239*[may fluoresce violet], LAP4 TOR yeast 102, AGP1 TOR yeast inconclusive and CIT2-GFP yeast inconclusive.
Oc1c(Br)cc(Br)cc1C=Nc1cccc2ncccc12 was read as RPL19A TOR yeast 81, VLA-4 inh 0, MEP2-GFP yeast 92, LAP4 TOR yeast 191*, AGP1 TOR yeast 70 and CIT2-GFP yeast 65.
`COc1ccc(OCc2cc(C(=O)O)c(C)o2)cc1` gave RPL19A TOR yeast 103, VLA-4 inh 12, MEP2-GFP yeast 114, LAP4 TOR yeast 118, AGP1 TOR yeast 101 and CIT2-GFP yeast 95.
For CCCS(=O)(=O)N1CCC(C(=O)c2cccc(C(F)(F)F)c2)CC1 the results were RPL19A TOR yeast 103, VLA-4 inh -1, MEP2-GFP yeast 186*, LAP4 TOR yeast 156*, AGP1 TOR yeast 103 and CIT2-GFP yeast 133.
NC(=O)C1CCN(C(=S)NCCc2ccccc2)CC1 was read as RPL19A TOR yeast 86, VLA-4 inh 7, MEP2-GFP yeast 492*, LAP4 TOR yeast 105, AGP1 TOR yeast 89 and CIT2-GFP yeast 195*.
